This is part of a sample that, as a whole, favours compounds with a hit. Of some 83,000 tested, about 20% had one in any assay.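 Results are percent growth after 48 hours of single-concentration exposure. 100 means growth as in untreated cells, lower positive values show inhibition; negative values down to -100 show cell death.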 Values without a mark were called inactive. Calls of active or inactive are those of the source.

The test system of this assay is SK-MEL-28 melanoma. Put plainly: NCI-60 one-dose screen, 48 h (100 = growth as untreated, 0 = no growth, -100 = all killed). The note with it: 10 µM unless noted. The method, then:
Growth inhibition of the SK-MEL-28 human tumor cell line is measured as a screen for anti-cancer activity. Cells are grown in 96 well plates and exposed to the test compound for 48 hours. Compounds are tested at a single concentration, which is 10^-5 M for most compounds. The reported endpoint is percent growth (GI% or GIPRCNT), where numbers from 0 - 100% represent growth inhibition, and numbers from -100% - 0 represent cell death. For example, a value of 40 represents 60% growth inhibition. A value of 0 means no net growth occurred over the course of the experiment. A value of -40 indicates 40% of cells at the beginning of the experiment died by the end of the experiment. A value of -100 means all cells are dead at the end of the experiment.
NCI-60 Human Tumor Cell Lines Screen was performed using the standard one-dose NCI protocol, which is described in more detail at https://dtp.cancer.gov/discovery_development/nci-60/default.htm.
Compounds with GIPRCNT values below 10 were considered active. Activity score was based on GIPRCNT using the following formula: […]
Score is 0 for GIPRCNT values of 100 or above, 50 for GIPRCNT values of 0, and 100 for GIPRCNT values of -100.
As to `Cn1c(=O)c2[nH]c(N/N=C/c3ccccc3Br)nc2n(C)c1=O`, the growth is 107%.

For `CCO/C=N/C1=C(C#N)C(c2ccc(OC)cc2)c2sc3c(F)cccc3c2O1` (stereo not given), the growth was 60.4%.

Turning to `CCNC(=O)c1[nH]cc(-c2ccccc2)c1-c1cc(OC)c2c(c1OC)OCO2`, the growth was 108%.

With `O=C(c1cc2ccccc2o1)c1nn(-c2ccccc2)/c(=N/N=Cc2cn(-c3ccccc3)nc2-c2cc3ccccc3oc2=O)s1`, the growth is 114%.

For `O=C(Nc1cccnc1Nc1ccc(F)cc1)c1cn(Cc2cccc(Oc3ccccc3)c2)nn1`, the growth was 68.7%.

For `Oc1c(Cl)cc(Cl)cc1/C=N/Nc1nnc(N/N=C/c2cc(Cl)cc(Cl)c2O)c2ccccc12`, the growth was 22.9%.

Turning to `N#CC1=C(N)Oc2c(sc3c(F)cccc23)C1c1ccc(F)cc1` (stereo not given), the growth is 64%.

Take `O=C(OCc1ccc2cccc(O)c2n1)N1CCN(C(=O)c2cc3cc(F)ccc3[nH]2)CC1`: the growth is -91.2% (active).

For the compound `C#Cc1ccc(NC(=O)c2ccc(/C=C/C(=O)c3nccn3C)cc2)cc1`, the growth is -30.7% (active).

With `COc1ccc(-c2cc(-c3ccc(Cl)cc3)c(C#N)c(=O)n2CCCCC(=O)Nc2ccccc2N)cc1`, the growth was 65.4%.

In the case of `O=C(/C=C/c1ccc(Cl)cc1)c1cccc(Nc2nc(Nc3ccccc3)nc(Nc3ccccc3)n2)c1`, the growth was 100%.

In the case of `Oc1ccc(CCn2c(O)c(/C=C3\CN=c4ccccc4=N3)sc2=S)cc1`, the growth is 77.5%.

For the compound `CCCCCOc1ccc(C(=O)/C(Br)=C/C(=O)O)cc1`, the growth was 87.4%.

Regarding `COc1ccc(-c2ccc3cnc4sc(-c5ccc(OC)cc5)nc4c3n2)cc1`, the growth was 107%.

For the compound `CC(C)c1ccc(COCc2cc(CN3CCCC3)c(O)c3ncccc23)cc1`, the growth was 27.3%.

Turning to `O=C(Nc1cc(Cl)ccc1O)c1ccc(Nc2ccnc(C(F)(F)F)c2)cc1`, the growth is 83.6%.

As for `CC(C)(C)n1cc(-c2ccnc(NCCNS(=O)(=O)c3cccc(F)c3)c2)c(-c2ccccc2)n1`, the growth is 102%.

`O=C(O)/C(=C\c1ccc(Cl)cc1)c1ccc(Cl)cc1`: the growth is 95.9%.

With `CC12CCC3c4ccccc4CCC3(CO1)C2` (stereo not given), the growth is 99.9%.

Turning to `O=C(Cn1cc(CN2CCCCCC2)nn1)Nc1ccc2c(ccn2Cc2ccccc2)c1`, the growth is 99.9%.

As to `N#Cc1cnc(NCCc2ccncc2)nc1-n1cnc2ccccc21`, the growth was 80.9%.

On to `CCOC(=O)C(=Cc1cccc(Br)c1)C(=O)OCC`, for which the growth was 39.2%.

For the compound `C=C(C)[C@@H]1CC[C@]2(C(=O)OC)CC[C@]3(C)[C@H](CC[C@@H]4[C@@]5(C)C/C(=C/NC(N)=S)C(=O)C(C)(C)[C@@H]5CC[C@]43C)[C@@H]12`, the growth was 98.9%.

Consider `O=C1CNC(c2ccccc2)C(c2ccccc2)N1` (stereo not given), for which the growth was 171%.

`CC[C@@H](C(=O)[C@@H](C)[C@@H](O)[C@H](C)[C@@H]1O[C@@H]([C@@H](CC)C(=O)NCCc2ccc(F)cc2)CC[C@@H]1C)C1O[C@]2(C=CC(=O)[C@]3(CC[C@@](C)([C@H]4CC[C@](O)(CC)[C@H](C)O4)O3)O2)[C@H](C)C[C@@H]1C` (stereo not given in full): the growth is 58.2%.

Turning to `C#CCOc1cccc(Nc2ncnc3ccc(NC(=O)CCl)cc23)c1`, the growth is -17.2% (active).

For the compound `COc1cc2c(c(OC)c1OC)-c1ccc(OC)c(=O)cc1[C@@H](NC(=O)CCl)CC2`, the growth was 47%.

In the case of `CN(C)c1ccc(/C=C/C(=O)c2ccc(-n3cc(CN4CCN(c5cc6c(cc5F)c(=O)c(C(=O)O)cn6C5CC5)CC4)nn3)cc2)cc1`, the growth is 68%.

For the compound `COc1ccc(N2CCC(=O)NC2=S)cc1`, the growth is 111%.

Take `O=C1COCCN1c1ccc(Nc2nc(Cl)nc(OCc3cn(Cc4ccccc4)nn3)n2)cc1`: the growth was 101%.

`O=C1c2c(c3c4ccc(Br)cc4oc3c3[nH]c4ccccc4c23)C(=O)N1O`: the growth was -0.104% (active).

As for `CC(C)(C)n1cc(-c2ccnc(NCCCNS(=O)(=O)c3ccc(F)cc3)c2)c(-c2cccc(F)c2)n1`, the growth is 82.4%.

`O=C1C(Cl)=C(Nc2ccc(O)cc2)C(=O)N1Cc1ccc(Cl)cc1`: the growth is 61.6%.

On to `COc1ccc(OC)c(C(=O)/C=C/c2cc3c(c(OC)c2OC)OCO3)c1`, for which the growth is 89.7%.

For the compound `COc1ccc(-c2csc(N(C(=O)N3CCN(c4cc5c(cc4F)c(=O)c(C(=O)O)cn5C4CC4)CC3)c3ccccc3)n2)cc1`, the growth was 36.3%.

`O=C(CCc1nnc(Cn2cnc3nc[nH]c3c2=O)o1)c1nc2ncccc2[nH]1`: the growth was 111%.

As for `CC(C)CCNC(=O)Cn1cccc(NC(=O)OCc2ccccc2)c1=O`, the growth is 98.8%.

With `O=C(/C=C(/C=C/c1cccc2[nH]ccc12)OB(F)F)/C=C/c1cccc2[nH]ccc12`, the growth is -14.3% (active).

`Brc1c2c(c(Br)c3ccccc13)CCCC2`: the growth is 101%.

As for `COc1ccc(C(=O)C2C(c3ccc(OC)cc3)CN(C)C23C(=O)Nc2ccccc23)cc1` (stereo not given), the growth was 105%.

For the origin of these results see PubChem BioAssay (NCI).
